Assay [1] can be described thus: NCI Yeast Anticancer Drug Screen. Data for the rad50 strain (AID 155).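 Note: 0% = growth of vehicle-only cultures of the same strain.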 As to conditions: S. cerevisiae rad50 strain growth inhibition; at 50.0 µM; stronger effect = higher value. The method in brief: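 Growth of the mutant yeast was measured after compound exposure and referenced to vehicle-treated cultures.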
A short description of assay [2]: NCI Yeast Anticancer Drug Screen. Data for the mec2-1 strain (AID 157). As to conditions: S. cerevisiae mec2-1 strain, at 50.0 µM, stronger effect = higher value. The procedure, abridged:
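Vehicle-treated cultures served as reference for growth inhibition of compound-exposed mec2-1 yeast.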

Assay [3] can be described thus: NCI Yeast Anticancer Drug Screen. Data for the sgs1 mgt1 strain (AID 161).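 Note: 0% = growth of cultures given vehicle only.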 As to conditions: S. cerevisiae sgs1 mgt1 strain, at 50.0 µM, stronger effect = higher value. The method in brief:
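Read-out: growth inhibition vs vehicle controls. Cells: mutant yeast strain deficient in DNA damage repair.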

The nature of assay [4]: NCI Yeast Anticancer Drug Screen. Data for the cln2 rad14 strain (AID 165).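 Note: 0% = growth equal to vehicle treated cultures.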 As to conditions: S. cerevisiae cln2 rad14 strain, at 50.0 µM, stronger effect = higher value. The procedure, abridged:
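Each compound was tested on cln2 rad14 yeast. Inhibition of growth was calculated against vehicle-exposed controls.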

Assay [5] can be described thus: NCI Yeast Anticancer Drug Screen. Data for the bub3 strain (AID 167). As to conditions: S. cerevisiae bub3 mutant strain, at 50.0 µM, stronger effect = higher value. The method in brief:
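Whole-cell yeast assay. The mutant strain was incubated with compounds, and growth inhibition was determined by comparison with vehicle-treated cells.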

The nature of assay [6]: NCI Yeast Anticancer Drug Screen. Data for the mlh1 rad18 strain (AID 175). As to conditions: S. cerevisiae mlh1 rad18 strain growth inhibition; at 50.0 µM; stronger effect = higher value. The method in brief: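 Vehicle-treated cultures served as the reference for growth inhibition in a yeast strain carrying DNA damage repair alterations exposed to each compound.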

About 79,000 compounds went through this panel and 15% of them were active in at least one assay; those are over-represented in the sample as a whole. Values without a mark were called inactive. Activity calls are given as the source filed them. Cut-off read from the data, not from the text of the source: active = growth inhibition above about 70%; inactive = the rest.

On to `CC(C)CC1=C(O)c2ccccc2C(=O)C1=O`, for which the growth inhibition is 11% in assay [1]; -9.7% in assay [2]; -1.45% in assay [3]; -1.6% in assay [4]; 10.4% in assay [5]; -2.4% in assay [6].

Take `O=C(CCC1CCCC1)Oc1ccccc1C(=O)O`: the growth inhibition is -1.9% in assay [1]; -9.65% in assay [2]; 7.1% in assay [3]; -42.7% in assay [4]; 9.5% in assay [5]; 3.4% in assay [6].

Take `CCOC(=O)c1ccc(CS(=O)c2ccccc2)c([N+](=O)[O-])c1` (stereo unspecified): the growth inhibition in assay [1] was 14.7%; in assay [2] it was -4.75%; in assay [3], 20.6%; in assay [4], 3.55%; in assay [5] it was 58.1%; in assay [6], 18.2%.

For `O=C(Nc1cccc([N+](=O)[O-])c1)C1C(=O)N(c2cccc([N+](=O)[O-])c2)C(=O)/C1=N/O` (stereo unspecified), the growth inhibition is -16.8% in assay [1]; -7.4% in assay [2]; -24.8% in assay [3]; -50.4% in assay [4]; 0.1% in assay [5]; -3.5% in assay [6].

As for `CCc1c(Cc2[nH]c(C=O)c(C)c2CC)[nH]c(C=O)c1C`, the growth inhibition is 6.85% in assay [1]; -11.9% in assay [2]; 11.2% in assay [3]; -1.05% in assay [4]; 5.45% in assay [5]; 3.8% in assay [6].

As to `CC(=O)Nc1cc(Cl)ccc1SC1OC(COC(C)=O)C(OC(C)=O)C(OC(C)=O)C1OC(C)=O` (stereo unspecified), the growth inhibition is -10.6% in assay [1]; -7.15% in assay [2]; 17.9% in assay [3]; -44.2% in assay [4]; 4.6% in assay [5]; -2.8% in assay [6].

Regarding `CC1(C)C=C(C(Cl)c2ccccc2)C(=O)c2ccccc21` (stereo unspecified), the growth inhibition in assay [1] is -1%; in assay [2] it was 6.6%; in assay [3], 0%; in assay [4] it was -4.6%; in assay [5], -3.7%; in assay [6], -7.15%.

Take `C/C(=N/NS(=O)(=O)c1ccc(C)cc1)C(=NO)/C(C)=N\NS(=O)(=O)c1ccc(C)cc1`: the growth inhibition in assay [1] was 55.6%; in assay [2], 70.2% (active); in assay [3], 45.4%; in assay [4], 86.2% (active); in assay [5] it was 49.9%; in assay [6], 60.5%.

Consider `CCOc1ccc(NC(=O)CCc2nnc(SC)o2)cc1`, for which the growth inhibition was 20.5% in assay [1]; -17.2% in assay [2]; -4.75% in assay [3]; -16.4% in assay [4]; 29.1% in assay [5]; 23.2% in assay [6].

`CC(C)c1cccc(C(C)C)c1N1C(=O)C(=O)C(c2nc3ccccc3s2)C(=O)C1=O`: the growth inhibition in assay [1] was -11.7%; in assay [2], -17.1%; in assay [3], -7.65%; in assay [4] it was -10%; in assay [5], 1.55%; in assay [6] it was -12.2%.

For the compound `CC(C)N1CCN(c2ccncc2S(=O)(=O)N2CCCCC2)CC1`, the growth inhibition in assay [1] was -14.1%; in assay [2], -23.2%; in assay [3] it was -12.3%; in assay [4] it was -5.5%; in assay [5], -21.9%; in assay [6], -30.4%.

Consider `C[C@]12CC[C@@H]3c4ccc(OS(=O)(=O)O)cc4CC[C@H]3[C@@H]1CCC2=O`, for which the growth inhibition in assay [1] was 22.2%; in assay [2], -0.4%; in assay [3], 12.2%; in assay [4], 18.4%; in assay [5], 23.6%; in assay [6] it was 3.15%.

With `CC(=O)NCCc1nc(-c2nc(C(=O)NCCC(C)C)cs2)cs1`, the growth inhibition in assay [1] is 14.1%; in assay [2], 16.6%; in assay [3], -2%; in assay [4], -23.4%; in assay [5], 6.8%; in assay [6], 5.9%.

For the compound `CN(/N=C/c1cccc2cccnc12)c1ccccc1`, the growth inhibition in assay [1] was 8.9%; in assay [2], 6.3%; in assay [3] it was -0.45%; in assay [4] it was 29.4%; in assay [5], 14.6%; in assay [6], 16.7%.

As to `COC(=O)C1Cc2cc(OC)c(OC)cc2C(c2ccc(OC)c(OC)c2)C1C(N)=O` (stereo unspecified), the growth inhibition in assay [1] was -7.9%; in assay [2], 11.3%; in assay [3], -8.3%; in assay [4] it was 0.25%; in assay [5], -0.9%; in assay [6], -1.95%.

As to `CC(C)N(CC(c1ccccc1)C(O)(c1ccccc1)c1ccccc1)C(C)C` (stereo unspecified), the growth inhibition in assay [1] is 16.1%; in assay [2], 8%; in assay [3], 17.5%; in assay [4], 26.8%; in assay [5] it was -0.75%; in assay [6] it was 32.3%.

Take `Cc1ccc(N=Cc2ccc3c(c2)OCO3)cc1C`: the growth inhibition in assay [1] was 8.05%; in assay [2], 6.2%; in assay [3], 9.65%; in assay [4], 40.6%; in assay [5], 10.1%; in assay [6], 29.2%.

In the case of `NNc1ncnc2c(C3OC(CO)C(O)C3O)[nH]nc12` (stereo unspecified), the growth inhibition in assay [1] was 7%; in assay [2] it was 6.35%; in assay [3], 8.2%; in assay [4] it was -70.3%; in assay [5] it was 7.15%; in assay [6], 8.95%.

With `CO/C=C/CCCO`, the growth inhibition is -14.8% in assay [1]; -16.5% in assay [2]; -14.8% in assay [3]; 7.55% in assay [4]; -3.55% in assay [5]; -9.7% in assay [6].

Regarding `C/C=C1\C(=O)OC2CCN3CCC(COC(=O)C(C)(O)C(C)C1O)C23` (stereo unspecified), the growth inhibition was 11.2% in assay [1]; -7.65% in assay [2]; -24.6% in assay [3]; -13.7% in assay [4]; -46.5% in assay [5]; -60.2% in assay [6].

Consider `Cn1ncc2c(NCCc3ccccc3)nc(Cl)nc21`, for which the growth inhibition is 19.8% in assay [1]; -18.3% in assay [2]; 5.15% in assay [3]; 11.2% in assay [4]; 8.1% in assay [5]; 30.2% in assay [6].

The record behind these values is PubChem BioAssay (NCI).
